Rows were chosen to be rich in hits. Some 21% of all compounds tested hit in one or more screens of this group.
SARS PLpro yeast = inhibitors of SARS-CoV papain-like protease in yeast | S. cerevisiae expressing SARS-CoV PLpro, growth rescue | Potency, µM (titrated, usually from 32.9 µM), inactives show at the highest dose activity, positive = growth rescue, hits mostly activators | 330,000 tested, 0.19% active | AID 485353; calls by dose curve; further: potency means the concentration at half of the fitted maximal effect; 0% is about no effect; nearly all actives have a fitted effect of over 55% in size
Cycloheximide cs = counter-screen for Shiga toxin inhibitors: cycloheximide protein synthesis inhibition; cell reporter, cycloheximide protein synthesis inhibition counterscreen; max response, %; 300,000 tested, 12% active; AID 2314; in the data active means max response mostly above about 13%, no sharp cut-off; inactive means mostly below about 14%; further: read at 38.3 µM for the half of the compounds with a filed dose; 0% is about no effect
NS1 function inh = influenza NS1 inhibition | Potency, µM (series often up to 46.1 µM), without a hit: at the highest dose activity, positive = more growth | 270,000 tested, 0.4% active; calls by dose curve; further: potency means the concentration at half of the fitted maximal effect; actives are rising curves; nearly all actives have a fitted effect of over 50% in size
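Recovery from NS1-induced slow growth read by OD600 in budding yeast switched to galactose assay medium (pH 6.0, -URA) at 1:100 dilution. Compound 23 nl per well; the matching strain lacking NS1 serves as control.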
Shiga inhibitor = inhibitors of Shiga toxin in Vero cells | Vero cells, Shiga toxin protein synthesis inhibition reporter | inhibition, % at 38.7 µM | 290,000 tested, 9.2% active | AID 2315; in the data active means inhibition mostly above about 28%, no sharp cut-off; inactive means mostly below about 43%; further: 0% is about no effect
Pf growth 96h = P. falciparum growth inhibition at 96 hours | P. falciparum luciferase reporter growth, 96 h | Potency, µM (doses to about 28.7 µM), for inactives: top-dose activity change, negative = inhibition, actives largely listed as inhibitors | 320,000 tested, 6.9% active | AID 504834; further: potency means the concentration at half of the fitted maximal effect; on the % scale 0 is the no-effect control and ±100 the full control effect
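Two-generation exposure (96 h) targets delayed-death phenotype. Reporter parasites carrying integrated firefly luciferase, in red cells at 2% hematocrit and 0.05% parasitemia final, kept at 37 C, 5% CO2; luminescence loss indicates inhibition.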
Pf growth 48h = inhibits P. falciparum growth in the first generation, 48 h. P. falciparum luciferase growth in erythrocytes, 48 h. Potency, µM (titrated, usually from 28.7 µM), for the others: top-dose activity change, negative = inhibition, most hits filed as inhibitors. 310,000 tested, 5.9% active. AID 504832; further: potency means the concentration at half of the fitted maximal effect; on the % scale 0 is the no-effect control and ±100 the full control effect
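Growth was read as firefly luciferase luminescence after a 48 h, 37 C, 5% CO2 exposure of compounds to reporter-bearing P. falciparum cultures (0.1% parasitemia, 2% hematocrit final) in Albumax-supplemented RPMI 1640.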
* marks the source's active call; other numbers are inactive results; i = inactive; ? = inconclusive; nt = no result given; + = active, no number; [ ] = remark or other dose. Unless noted, the call rests on the fitted dose curve; in most records, active means well fitted inhibition curve with a large enough effect; inconclusive means small, poorly fitted or top-dose-only effect, or another doubt; inactive means no such curve, though single readings can be large or run the other way.

SMILES	SARS PLpro yeast	Cycloheximide cs	NS1 function inh	Shiga inhibitor	Pf growth 96h	Pf growth 48h
O=C(CCn1nc(-c2ccc(Cl)cc2)ccc1=O)N1CCC2(CC1)OCCO2	-3%	4	nt	9	31%	6%
Cc1cc(C)n(-c2nc3ccccc3nc2N2CCN(S(=O)(=O)c3cccc(C#N)c3)CC2)n1	-4%	-4	14%	-5	21%	4.1µM*
Cc1cc2cc(CN(CCCN3CCOCC3)C(=O)NC3CCCCC3)c(=O)[nH]c2cc1C	-1%	-2	-6%	-4	240%	4.7µM*
Cc1ccc(N(Cc2ccccc2)Cc2ccccc2)cc1	nt	nt	-14%	nt	nt	nt
Cc1ccc(/C=C2\OC(=O)c3ccccc32)cc1	5%	53*	-17%	107*	-3%	4%
Cc1ccc(S(=O)(=O)Nc2cc(C(F)(F)F)ccc2N2CCOCC2)cc1	0%	-6	8%	16	13µM*	?
CCOC(=O)c1c(NC(=O)CN2CCN(C)CC2)sc(C(=O)Nc2ccccc2)c1C	-1%	28*	0%	18	0%	13µM*
CCOc1cc(C(=O)N[C@@H](C)C(=O)N2CCC3(CC2)NCCc2[nH]cnc23)cc(OCC)c1OCC	0%	-1	5%	-7	1%	?
COCCn1c(=S)[nH]c2ccc(N(C)C)cc2c1=O	-3%	8	-6%	13	?	6%
CC(C)c1ccc2oc(-c3ccc(NC(=O)c4ncn[nH]4)cc3)nc2c1	-11%	49*	5%	86*	1.7µM*	?
Cc1ccc(S(=O)(=O)CC#CCOC(=O)c2ccc([N+](=O)[O-])cc2)cc1	-14%	-2	-141%	-6	?	6%
O=C1CCCC2=C1C(c1ccncc1)Nc1ccccc1N2 (stereo unspecified)	-5%	1	-5%	-2	10µM*	nt
Cc1ccc(C(=O)OCC(=O)NCc2cccs2)cc1C	-1%	14*	-2%	11	30%	40%
CCCN(C(=O)c1cccc(S(=O)(=O)N2CCCc3ccccc32)c1)C1CCS(=O)(=O)C1 (stereo unspecified)	3%	nt	nt	nt	?	-29%
O=C1N/C(=N/O)S/C1=C\c1ccccc1-n1cccn1	7%	0	nt	-10	?	0%
N#Cc1nc(-c2cccc(Cl)c2)oc1NCc1cccnc1	0%	26	-17%	46*	?	nt
Cc1ccc(NC(=S)NCc2ccc(Cl)cc2)c(C)c1	0%	9	?	9	?	10µM*
Cc1ccc2[nH]c3c(N4CCc5ccccc5C4)ncnc3c2c1	-2%	15	-79%	13	?	?
CCC1CN(S(=O)(=O)c2ccc3c(c2)NC(=O)CC(=O)N3)c2cc(Cl)ccc2O1 (stereo unspecified)	3%	-3	12%	-1	?	2.1µM*
Cc1ccccc1N=C1Nc2ccccc2CS1	3%	29*	-10%	122*	438%	165%
N#C/C(=C(/O)c1ccc(-c2cccc([N+](=O)[O-])c2)o1)c1nc2ccccc2s1	2%	21	nt	53*	?	25%
Cc1cccc(C)c1OCc1cc(C(=O)N2CCN(c3ccccn3)CC2)no1	-10%	44*	-58%	46*	?	9%
O=C(c1ccco1)N1CCCN(Cc2nc(-c3ccc4c(c3)OCO4)no2)CC1	-1%	7	-2%	17	?	-6%
O=C(COC(=O)COc1ccccc1F)NCCc1ccc(F)cc1	1%	nt	nt	nt	-3%	-19%
COc1ccc(S(=O)(=O)N2CCOCC2)cc1NC(=O)CN1CCC(Cc2ccccc2)CC1	1%	-3	-30%	-13	4.7µM*	12µM*
SMILES	SARS PLpro yeast	Cycloheximide cs	NS1 function inh	Shiga inhibitor	Pf growth 96h	Pf growth 48h
CN(c1ccccc1)S(=O)(=O)c1cccc(NC(=O)CN2CCc3ccccc3C2)c1	-9%	1	nt	-9	10µM*	-21%
O=[N+]([O-])c1cccc(-c2nnc(-c3ccc4c(c3)OCO4)o2)c1	-3%	65*	-4%	111*	157%	216%
COc1ccc(CCNC(=O)C23CCC(C)(C(=O)C2Br)C3(C)C)cc1OC (stereo unspecified)	2%	5	-10%	15	-18%	-16%
Cc1ccc(Cn2cc(/C=N/Nc3ccc([N+](=O)[O-])cn3)c3ccccc32)cc1	10%	19*	10%	+	?	?
COc1cc(-c2nc3ccccn3c2/N=C/c2ccccc2)ccc1O	-5%	3	17%	19	-15%	0%
O=C(COC(=O)c1ccc(Cl)cc1)NC1CCCCCC1	-2%	nt	nt	nt	11%	15%
CCCCn1c(N(CCOC(C)=O)C(C)=O)nc2ccccc21	-6%	-4	-2%	-4	10%	?
N#Cc1ccc(NC(=O)Cn2cnc(S(=O)(=O)N3CCc4ccccc43)c2)cc1	0%	14	9%	1	12µM*	1%
CCOc1ccccc1N(CC(=O)NCC1CCCO1)C(=O)CNS(=O)(=O)c1ccccc1 (stereo unspecified)	-1%	-2	-1%	-16	15µM*	-10%
O=C(Nc1nc2ccc(S(=O)(=O)N3CCCC3)cc2s1)C1CCCCC1	7%	-4	-17%	1	1%	?
O=C(NCCc1ccc(F)cc1)c1cc2ccccc2oc1=O	-2%	8	14%	-14	-9%	11%
CC(=O)c1ccc(N(CC(=O)NC2CCS(=O)(=O)C2)S(=O)(=O)c2ccc(Cl)cc2)cc1 (stereo unspecified)	-7%	nt	nt	nt	2%	14%
O=C(Oc1ccc(Cl)c2cccnc12)c1ccco1	-21%	23	-5%	-8	74%	12µM*
COc1n[nH]c(C(=O)Nc2cc(Cl)ccc2Cl)c1[N+](=O)[O-]	-1%	9	-25%	3	4.7µM*	?
COc1ccccc1C(=O)NC1CC(C)(C)NC(C)(C)C1	-1%	-1	7%	-9	?	12%
CCc1cc(=O)oc2c(C)c(OCC(=O)NCCCN3CCCC3=O)ccc12	1%	-1	5%	-7	?	?
O=C(/C=C/c1ccccc1)NC(NC(=S)Nc1ccc(Cl)cc1)C(Cl)(Cl)Cl (stereo unspecified)	-8%	6	9%	-4	1%	6.6µM*
CCN(CC)S(=O)(=O)c1ccc2nnn(O)c2c1	0%	6	nt	-2	26%	6%
CCOC(=O)C1CCN(CC(O)COc2ccc(C(C)=O)cc2)CC1 (stereo unspecified)	4%	11	6%	0	9.3µM*	nt
O=C(O)c1ccc(C2NCC(c3ccccc3Cl)c3c2[nH]c2ccccc32)cc1 (stereo unspecified)	-1%	-2	11%	-10	18%	0%
CCCCc1ccc(S(=O)(=O)NCCCN2CCCC2=O)cc1	4%	-3	10%	-2	-5%	23%
O=C(Nc1ccc(Cl)cc1)N1CCSCC1	-1%	7	-2%	21	nt	nt

Screens (PubChem BioAssay)
